Source: PubChem (National Center for Advancing Translational Sciences (NCATS))
An excerpt weighted towards active compounds, which were near 21% of everything screened.
Pf growth 48h = inhibits P. falciparum growth in the first generation, 48 h | P. falciparum luciferase growth in erythrocytes, 48 h | Potency, µM (doses to about 28.7 µM), usual class: inhibitors | 310,000 compounds, 5.9% hits | AID 504832; active means well fitted inhibition curve with a large enough effect; inconclusive means small, poorly fitted or top-dose-only effect, or another doubt; inactive means no such curve, though single readings can be large or run the other way
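Read-out is firefly luciferase luminescence from an integrated reporter in P. falciparum, so falling signal marks reduced parasite growth. Infected erythrocytes were at 2% hematocrit and 0.1% parasitemia (final) in Albumax-supplemented RPMI 1640.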
Shiga inhibitor = blocks Shiga toxin action in Vero cells; Vero cells, Shiga toxin protein synthesis inhibition reporter; inhibition, % at 38.7 µM; 290,000 compounds, 9.2% hits; in the data active means inhibition mostly above about 28%, no sharp cut-off; inactive means mostly below about 43%
NS1 inh = influenza NS1 inhibition | Potency, µM (top dose mostly 46.1 µM) | AID 2326 | 270,000 compounds, 0.4% hits; further: actives are rising curves; nearly all actives have a fitted effect of over 50% in size
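Read-out: OD600 growth recovery of NS1-expressing budding yeast. Cells grown overnight at 30C in -URA glucose medium, washed, resuspended and diluted 1:100 in 2% galactose assay medium, pH 6.0. Same strain lacking NS1 served as positive control.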
Pf growth 96h = P. falciparum growth inhibition at 96 hour, primary screen for plastid delayed-death inhibitors. P. falciparum luciferase reporter growth, 96 h. Potency, µM (doses to about 28.7 µM), usual class: inhibitors. 320,000 compounds, 6.9% hits. AID 504834; active means well fitted inhibition curve with a large enough effect; inconclusive means small, poorly fitted or top-dose-only effect, or another doubt; inactive means no such curve, though single readings can be large or run the other way
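96 h incubation, 37 C, 5% CO2, of luciferase-reporter P. falciparum-infected RBCs (2% hematocrit, 0.05% parasitemia final) with test compounds; endpoint luminescence.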
SARS PLP yeast = SARS-CoV PLP inhibition in yeast | S. cerevisiae expressing SARS-CoV PLpro, growth rescue | Potency, µM (top dose mostly 32.9 µM), actives largely listed as activators | 330,000 compounds, 0.19% hits; further: nearly all actives have a fitted effect of over 55% in size
Cycloheximide cs = counter-screen for Shiga toxin inhibitors: cycloheximide protein synthesis inhibition | cell reporter, cycloheximide protein synthesis inhibition counterscreen | AID 2314 | 300,000 compounds, 12% hits | max response, %; in the data active means max response mostly above about 13%, no sharp cut-off; inactive means mostly below about 14%; further: read at 38.3 µM for the half of the compounds with a filed dose
Hits are given with their value; i = inactive; ? = inconclusive; nt = not tested or not shown. Unless noted, the call rests on the fitted dose curve.

SMILES	Pf growth 48h	Shiga inhibitor	NS1 inh	Pf growth 96h	SARS PLP yeast	Cycloheximide cs
COCCNC(=O)c1ccc(C2SCC(=O)N2CCc2ccccc2)cc1 (stereo not drawn)	i	i	i	i	i	i
CCOC(=O)c1c(C)[nH]c(C(=O)OC(C)C(=O)NC2CCCCC2C)c1C (stereo not drawn)	?	nt	nt	?	i	nt
COC(=O)c1cc(S(=O)(=O)N2CCC(c3cc(OC)ccc3OC)C2)c[nH]1 (stereo not drawn)	i	i	i	13µM	i	i
Cc1cc(/C=N/NC(=O)c2ccsc2)c(C)n1-c1cnccn1	i	87	i	i	i	42
CC1CN(c2nc3ccccc3nc2SCC(=O)Nc2ccc(F)cc2)CC(C)O1 (stereo not drawn)	?	i	i	i	i	i
O=C(Cc1ccccc1F)Nc1nc(-c2ccc(F)c(F)c2)cs1	i	62	i	i	i	19
O=C(Nc1ccc2c(c1)nc1n2CCN(Cc2ccccc2)C1)c1cccs1	?	i	i	i	i	i
c1ccc(C2CCC(N3CCN(c4ccccc4)CC3)CC2)cc1 (stereo not drawn)	i	i	i	i	i	i
COc1ccc(NC(=O)C2CCN(S(C)(=O)=O)CC2)cc1OC	i	nt	i	i	i	i
CCNc1nc(NC(C)C)nc(N(C#N)C(C)C(=O)N(CC)CC)n1 (stereo not drawn)	i	i	i	i	i	i
CC(=O)Nc1ccccc1C(=O)OCc1ccc(F)cc1	i	i	i	i	i	32.0
CCN(Cc1nc(-c2ccc(C)cc2)no1)C(=O)c1ccco1	i	i	i	i	i	i
CC(=O)N=C(N)Sc1nc2ccccc2[nH]1	i	67	i	i	i	48
COc1cccc(N2CCN(C(=O)c3ccc(CS(=O)c4ccc(Cl)cc4)o3)CC2)c1 (stereo not drawn)	?	i	i	13.1µM	i	i
CCOCC(=O)Nc1ccc(C(=O)Nc2ccccc2Cl)cc1	i	i	i	i	i	25.5
Clc1ccc(-c2nnc(-c3ccccc3)o2)c(Cl)c1	i	i	i	i	i	51
COc1cc(OC)cc(C(=O)NC2=NCCS2)c1	nt	i	i	i	i	i
CC(C)(C)OC(=O)N1CC=C2C(C#N)=C(N)C(C#N)(C#N)[C@H](c3cccnc3)[C@H]2C1	i	i	i	nt	i	i
Cc1ccc(-c2nnn(CC(=O)N(Cc3ccccc3F)C(C(=O)NC3CCCC3)c3ccncc3)n2)o1 (stereo not drawn)	9.28µM	i	i	?	i	i
CC(C)(C)c1ccc(OCc2nc(-c3ccccn3)no2)c(Br)c1	i	96	i	i	nt	84
COc1cccc(C(=O)Nc2nc(-c3ccc(S(=O)(=O)N4CCOCC4)cc3)cs2)c1	11.7µM	i	i	i	?	i
CCOC(=O)c1c(NC(=O)CN2CCCCC2)sc(C)c1C	i	i	i	i	i	i
Cc1ccc(C(=O)c2cc3ccccc3o2)cc1	i	93.0	i	i	i	55.1
O=C(CCS(=O)(=O)c1ccccc1)NC12CC3CC(CC(C3)C1)C2	nt	i	i	i	i	25
N#Cc1ccccc1NC(=O)C(=O)NCCCN1CCCC1=O	i	nt	nt	i	i	nt
SMILES	Pf growth 48h	Shiga inhibitor	NS1 inh	Pf growth 96h	SARS PLP yeast	Cycloheximide cs
CCOC(=O)N1CCC(N2C(=O)c3ccccc3C2Nc2ccc(S(=O)(=O)N3CCOCC3)cc2)CC1 (stereo not drawn)	?	i	nt	?	i	i
COc1ccc(OCC(=O)N/N=C2\CCc3ccccc32)cc1	nt	i	?	i	i	i
CN(c1ccc(O)cc1)S(=O)(=O)c1ccc2ccccc2c1	i	77	i	i	i	24
Cc1ccc(C(=O)Nc2cccc(C(=O)N3CCOCC3)c2)cc1Cl	i	i	i	i	i	16
COc1cccc(CNC(=O)COc2ccc(C(=O)c3ccccc3)cc2)c1	i	i	i	i	i	i
C/C(=N\Nc1cc(N2CCCCC2)nc(C)n1)c1ccc(Br)cc1	3.7µM	i	i	i	i	i
COc1ccc(N2CCC(CNC(=O)Nc3cccc(OC)c3)C2)cc1 (stereo not drawn)	nt	i	i	i	i	i
CCC(C)NC(=O)c1cc2c(=O)n3cccc(C)c3nc2s1 (stereo not drawn)	i	i	i	i	i	i
O=C(COc1ccc(S(=O)(=O)N2CCCCC2)cc1)Nc1ccccc1F	12µM	i	i	i	i	i
CC(=O)Nc1ccc(-c2csc(NCCc3ccccc3)n2)cc1	?	i	i	i	i	21
COC(=O)C(C(=O)NCC1CCCO1)C1CCCC1 (stereo not drawn)	nt	i	i	i	i	i
N=C(N)SCc1ccc(Cl)cc1Cl	?	i	i	10.4µM	i	i
O=C(NCCc1ccccc1)c1ccc(Cl)cc1[N+](=O)[O-]	i	67.3	i	i	i	27.4
COc1ccccc1C(=O)NNC1=C(C(=O)C(F)(F)F)CCC1	i	84	i	i	i	17
